Tested on: Vero E6 infected with SARS-CoV-2
Experiment: inhibition of SARS-CoV-2 cytopathic effect; higher = more antiviral protection, active = above 15
Conditions: 48 h

Measured: inhibition of SARS-CoV-2 cytopathic effect

CC(C)CC(=O)Nc1n[nH]c2c1CN(C(=O)C1CCN(C)CC1)C2(C)C
inactive: 1 nM 0.53% | 8.33 nM -0.22% | 100 nM 0.24% | 833.33 nM 0.59% | 10000 nM 1.78%

Cc1ccc(/N=C/N(C)/C=N/c2ccc(C)cc2C)c(C)c1 [amitraz]
inactive: 1 nM -1.29% | 8.33 nM -0.98% | 100 nM -1.78% | 833.33 nM -1.85% | 10000 nM 0.1%

CC(=O)NC1CCSC1=O (stereo not given) [citiolone]
inactive: 1 nM 3.06% | 8.33 nM -0.41% | 100 nM -6.39% | 833.33 nM -4.01% | 10000 nM 2.58%

CCn1cc(C(=O)O)c(=O)c2ccc(-c3ccncc3)cc21 [rosoxacin]
inactive: 1 nM -1.03% | 8.33 nM -0.12% | 100 nM -1.66% | 833.33 nM -2.14% | 10000 nM 3.73%

COc1ccc(Nc2nccc(NCCO)n2)cc1 [cardiogenol-C]
inactive: 1 nM 0.83% | 8.33 nM -0.02% | 100 nM -0.4% | 833.33 nM 0.3% | 10000 nM 1.2%

O=C1CN(/N=C/c2ccc(-c3ccc([N+](=O)[O-])cc3)o2)C(=O)N1 [dantrolene]
inactive: 1 nM -2.23% | 8.33 nM 0.6% | 100 nM -1.1% | 833.33 nM -0.88% | 10000 nM 1.97%

COc1ccc(S(=O)(=O)Nc2c(C)cc(C)cc2C)cc1
inactive: 1 nM 0.3% | 8.33 nM -0.36% | 100 nM 2.29% | 833.33 nM 2.21% | 10000 nM 0.94%

CN1Cc2ccccc2[C@@H]2c3cccc4[nH]cc(c34)C[C@H]21
inactive: 1 nM 0.05% | 8.33 nM 0.93% | 100 nM -1.06% | 833.33 nM 0.95% | 10000 nM 2.21%
